From PubChem BioAssay
CYP2C19 inh: inhibitors of human CYP2C19; AID 778; inhibition, % at 5 µM; 96,000 compounds, 21% hits; CYP2C19 Supersomes, luciferin-H EGE luminescence, 30 min;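 active = CYP2C19 inhibition above a set limit at 5 µM in the primary screen, cut at about 50% in these data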;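 also: plate controls were negative control wells for no effect and 2.5 mM tranylcypromine positive control for full effect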
Target sequence (P33261 whole entry, looked up): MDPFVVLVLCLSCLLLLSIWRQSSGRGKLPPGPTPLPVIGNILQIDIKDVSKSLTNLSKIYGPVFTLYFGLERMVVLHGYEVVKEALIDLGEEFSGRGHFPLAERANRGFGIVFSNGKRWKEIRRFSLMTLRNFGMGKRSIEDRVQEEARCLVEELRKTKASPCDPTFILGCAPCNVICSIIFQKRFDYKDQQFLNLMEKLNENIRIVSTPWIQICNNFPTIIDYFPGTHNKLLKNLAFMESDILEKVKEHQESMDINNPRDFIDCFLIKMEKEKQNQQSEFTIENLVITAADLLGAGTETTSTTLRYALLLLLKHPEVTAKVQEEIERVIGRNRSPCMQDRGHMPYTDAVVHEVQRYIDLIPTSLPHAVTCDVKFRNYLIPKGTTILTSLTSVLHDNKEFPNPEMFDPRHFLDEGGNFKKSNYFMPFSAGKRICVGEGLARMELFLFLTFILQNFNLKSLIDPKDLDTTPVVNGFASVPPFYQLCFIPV
CYP2C9 inhib: inhibitors of human CYP2C9. P11712. CYP2C9 Supersomes, luciferin-H conversion, luminescence. inhibition, % at 5 µM. 96,000 compounds, 20% hits. AID 777;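 active = blocking of liver enzyme CYP2C9 beyond about 50% at 5 µM, limit read from the data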
PTK2B oligo ant: antagonists of human Pyk2 oligomerization; Q14289; Q293 cells, Pyk2 FERM NanoBiT luminescence; hits give low values; z-score (the deposit names both 25 µM and 10 µM); 99,000 compounds, 0.83% hits; AID 1347419;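 active = Z-score of -3 or lower, scaled per plate to the spread of control and sample wells; inactive = z-score above -3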;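 also: negative z-score means lost luminescence so less FERM oligomerization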
CYP2C9 act: increases human cytochrome P450 2C9 activity | P11712 | recombinant CYP2C9, luciferin-H conversion, luminescence; hits give high values; factor 1 = untreated enzyme, 0 = blocked | activation factor at 5 µM | 96,000 compounds, 1.4% hits;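 active = activation factor of 2 or more for CYP2C9 at a 5 µM dose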;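 also: 0 = sulfaphenazole-blocked wells and 1 = vehicle-only wells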
CYP2C19 activ: cytochrome P450 2C19 (human) activation. activation factor at 5 µM. 96,000 tested, under 10 active. recombinant CYP2C19, luciferin-H EGE luminescence; hits give high values; 0 = fully inhibited enzyme, 1 = untreated enzyme. P33261. AID 1025;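 active = activation factor of at least 2 at 5 µM in the primary screen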;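 also: 0 = wells with 2.5 mM tranylcypromine and 1 = vehicle-only wells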
* marks the source's active call; other numbers are inactive results. Most compounds without a hit are left out; they make up all but 28% or so of the library.

Cc1ccc(N2C(=O)C(Cc3ccc(O)cc3)NC2=S)cc1C (stereo not drawn) was read as PTK2B oligo ant -0.11.
Screening CCOC(=O)CN1C(=O)C(O)=C(C(C)=O)C1c1ccc(F)cc1 (stereo not drawn) returned CYP2C19 inh 5.3, CYP2C9 inhib 11.3, PTK2B oligo ant 0.72, CYP2C9 act 0.9 and CYP2C19 activ 0.9.
`COc1ccc(OC)c(NC(=O)CCN2CCN(c3ccccc3F)CC2)c1` gave CYP2C19 inh 77.0*, CYP2C9 inhib 60.3*, PTK2B oligo ant -0.66, CYP2C9 act 0.4 and CYP2C19 activ 0.2.
Cc1oc(-c2ccccc2F)nc1CSCC(=O)NCc1ccc2c(c1)OCO2 was read as CYP2C19 inh 78.5*, CYP2C9 inhib 74.6*, PTK2B oligo ant 0.62, CYP2C9 act 0.3 and CYP2C19 activ 0.2.
For Nn1cc(-c2ccccc2)nc1SCC(=O)NCCN1C(=O)CSC1=O the results were CYP2C19 inh 60.0*, CYP2C9 inhib 16.4, PTK2B oligo ant 1.07, CYP2C9 act 0.8 and CYP2C19 activ 0.4.
Screening CCOC(=O)N1CCC(n2c(SCC(=O)N3CCCC3)nc3ccccc3c2=O)CC1 returned CYP2C19 inh 21.1, CYP2C9 inhib 39.4, PTK2B oligo ant 0.94, CYP2C9 act 0.6 and CYP2C19 activ 0.8.
CN(C)C(=O)Cn1c(SCC(=O)Nc2ccc3c(c2)OCO3)nc2ccccc21 was read as PTK2B oligo ant -0.75.
O=C(NCc1ccc2c(c1)OCO2)C1CCN(Cc2cnn(-c3ccccc3)c2-n2cccc2)CC1 was read as CYP2C19 inh 33.2, CYP2C9 inhib 51.4*, PTK2B oligo ant 0.88, CYP2C9 act 0.5 and CYP2C19 activ 0.7.
`O=C1CCCN1CC(CN1CCOCC1)Sc1nc2ccccc2c(=O)n1-c1ccccc1` (stereo not drawn) gave CYP2C19 inh 88.1*, CYP2C9 inhib 92.8*, PTK2B oligo ant 0.52, CYP2C9 act 0.1 and CYP2C19 activ 0.1.
FC(F)(F)c1ccc(Cl)c(NC(=S)NC2CC2)c1 was read as PTK2B oligo ant 0.38.
Screening COc1cccc(NS(=O)(=O)Cc2ccccc2)c1 returned CYP2C19 inh 48.8, CYP2C9 inhib 7.9, PTK2B oligo ant -0.03, CYP2C9 act 0.9 and CYP2C19 activ 0.5.
Screening COc1ccc(-c2noc(CCC(=O)N(C)c3cccc(C)c3)n2)cc1 returned CYP2C19 inh 89.3*, CYP2C9 inhib 83.3*, PTK2B oligo ant -0.71, CYP2C9 act 0.2 and CYP2C19 activ 0.1.
`c1ccc(-n2c(Cc3cccnc3)nc3cnccc32)cc1` gave PTK2B oligo ant 1.45.
CC(C)(C)OC(=O)N[C@@H](Cc1ccccc1)c1nnc(S(=O)(=O)Cc2ccccc2)o1 was read as CYP2C19 inh 45.6, CYP2C9 inhib 43.5, CYP2C9 act 0.6 and CYP2C19 activ 0.5.
Cc1ccc(C(=O)Nc2ccc3c(c2)OCCO3)o1 was read as CYP2C19 inh 46.4, CYP2C9 inhib 24.7, PTK2B oligo ant 0.18, CYP2C9 act 0.8 and CYP2C19 activ 0.5.
`O=C(COc1ccc(S(=O)(=O)N2CCCCC2)cc1)NC1CCCCC1` gave CYP2C19 inh 33.2, CYP2C9 inhib 72.1*, PTK2B oligo ant 1.06, CYP2C9 act 0.3 and CYP2C19 activ 0.7.
Screening Cc1cc(C)cc(NC(=O)C2CCCC2)c1 returned CYP2C19 inh 32.6, CYP2C9 inhib 11.9, PTK2B oligo ant -0.06, CYP2C9 act 0.9 and CYP2C19 activ 0.7.
For COc1ccccc1C(c1nnnn1C(C)(C)C)N1CCN(Cc2ccncc2)CC1 (stereo not drawn) the results were CYP2C19 inh 79.1*, CYP2C9 inhib 89.4*, PTK2B oligo ant 0.03, CYP2C9 act 0.1 and CYP2C19 activ 0.2.
Screening CCn1cc(C(C)(C)C)c(C#N)c1NC(C)=O returned CYP2C19 inh 5.2, CYP2C9 inhib -37.5, PTK2B oligo ant -0.16, CYP2C9 act 1.4 and CYP2C19 activ 0.9.
`CN(C(=O)c1cc2n(n1)C(C(F)(F)F)CC(c1ccco1)N2)c1ccccc1` (stereo not drawn) gave CYP2C19 inh 31.1, CYP2C9 inhib 13.6, PTK2B oligo ant -0.49, CYP2C9 act 0.9 and CYP2C19 activ 0.7.
CCOC(=O)C(NC(C)=O)(NS(=O)(=O)c1ccccc1)C(F)(F)F (stereo not drawn) was read as CYP2C19 inh 4.6, CYP2C9 inhib -2.7, PTK2B oligo ant -0.06, CYP2C9 act 1 and CYP2C19 activ 1.
O=C(Cn1c(=O)n(CCCCC(=O)NC2CCCC2)c(=O)c2ccccc21)NCCC1=CCCCC1 was read as CYP2C19 inh 6.4, CYP2C9 inhib 5.7, PTK2B oligo ant -0.28, CYP2C9 act 0.9 and CYP2C19 activ 0.9.
Screening Cc1cccc(-n2c(SCc3cc(=O)n4ccsc4n3)nc3ccccc32)c1 returned PTK2B oligo ant -1.66.
Cc1ccc(C(=O)c2cn[nH]c2-c2cc(Cl)ccc2O)cc1 was read as CYP2C19 inh 95.7*, CYP2C9 inhib 79.8*, PTK2B oligo ant -2.09, CYP2C9 act 0.2 and CYP2C19 activ 0.
`CCCn1c2c(c(O)c(C(=O)NC)c1=O)CCCC2` gave PTK2B oligo ant 0.76.
CN(C(=O)c1ccncc1)c1nnc(-c2cccnc2)s1 was read as CYP2C19 inh 93.4*, CYP2C9 inhib 99.7*, PTK2B oligo ant 1.27, CYP2C9 act 0 and CYP2C19 activ 0.1.
`CCOC(=O)CC1C(=O)NCCN1C(=O)Nc1ccccc1` (stereo not drawn) gave CYP2C19 inh 25.7, CYP2C9 inhib 5.9, PTK2B oligo ant 0.53, CYP2C9 act 0.9 and CYP2C19 activ 0.7.
For Cc1ccc(NC(=S)N2CCOCC2)c(C)c1 the results were CYP2C19 inh 8.5, CYP2C9 inhib 2.9, PTK2B oligo ant 0.57, CYP2C9 act 1 and CYP2C19 activ 0.9.
CCCCn1c(=O)[nH]c(=O)c2c1nc(-c1ccc(C#N)cc1)n2C1CCCC1 was read as CYP2C19 inh 25.2, CYP2C9 inhib 61.5*, PTK2B oligo ant -0.76, CYP2C9 act 0.4 and CYP2C19 activ 0.7.
Screening COC(=O)CN1C(c2ccccc2)=Nc2ccc(Cl)cc2C1c1ccccc1 (stereo not drawn) returned CYP2C19 inh 25.2, CYP2C9 inhib 20.3, PTK2B oligo ant -3.05*, CYP2C9 act 0.8 and CYP2C19 activ 0.7.
O=C(Nc1ccc(Cl)cc1)N(C1=NCCC1)c1ccc(OC(F)F)cc1 was read as CYP2C19 inh 26.5, CYP2C9 inhib 61.1*, PTK2B oligo ant -0.3, CYP2C9 act 0.4 and CYP2C19 activ 0.7.
CSc1ccccc1NC(=O)c1ccc(Br)o1 was read as CYP2C19 inh 57.3*, CYP2C9 inhib -9.3, PTK2B oligo ant -0.88, CYP2C9 act 1.1 and CYP2C19 activ 0.4.
